# Compounds with a hit are over-represented: about 5% of the library has one in this group of screens.
# CRE-bla Fsk: modulators of forskolin-stimulated CRE signaling in CHO cells. Potency, µM (doses to about 38.2 µM), without a hit: at the top dose activity change, negative = inhibition, usual class: activators. hit rate 2.5% among 71,000. CHO CRE-bla reporter (cAMP response element driving beta-lactamase), forskolin EC10, beta-lactamase ratio; active = well fitted activation curve with a large enough effect in the signal ratio, with a control signal flat, not every such curve was filed as active; inconclusive = small, poorly fitted or top-dose-only effect, or effect the other way, or a change in a side signal; the % refers to the signal ratio; note: % of control where 0% means no effect
#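 Modulation of forskolin signalling: compounds in titration series added with EC10 NKH 477 to CHO cells carrying a CRE-driven beta-lactamase reporter, 3 h, 37C. CCF4 FRET ratio (460/530 nm, ex 405 nm) gives %activity and AC50.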
# Casp1 inh: allosteric or competitive inhibitors of human caspase-1. Caspase-1 enzyme, Ac-WEHD-AFC fluorogenic rate. hit rate 0.03% among 75,000. P29466. AID 900. Potency, µM (series often up to 57.5 µM), for inactives: top-dose activity change, negative = inhibition, actives largely listed as inhibitors;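 note: plate controls were vehicle for no effect and no substrate for full effect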
# Target sequence (P29466 120-297 limits assumed): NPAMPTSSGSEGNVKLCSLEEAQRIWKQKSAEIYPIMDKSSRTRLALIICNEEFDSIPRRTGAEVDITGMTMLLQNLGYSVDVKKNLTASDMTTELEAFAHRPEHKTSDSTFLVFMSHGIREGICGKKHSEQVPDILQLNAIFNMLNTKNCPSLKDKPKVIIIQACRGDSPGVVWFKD
# Target sequence (P29466 317-404 limits assumed): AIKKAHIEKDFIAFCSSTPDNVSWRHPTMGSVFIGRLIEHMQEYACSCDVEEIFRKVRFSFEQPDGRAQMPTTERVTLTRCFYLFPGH
# TSHR ag: TSH receptor (human) agonism | P16473 | HEK293-CNG-TSHR cells (CNG channel as cAMP sensor), membrane potential dye, cAMP | Potency, µM (highest dose often 57.1 µM), inactives show at the highest dose activation, most hits filed as activators | hit rate 0.48% among 73,000 | AID 926; active = well fitted activation curve with a large enough effect in the main read-out, with a control signal flat, not every such curve was filed as active; inconclusive = small, poorly fitted or top-dose-only effect, or a change in a side signal; inactive = no such curve, though single readings can be large or run the other way; % of control where 0% means no effect;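 note: the control signal comes from parental cells without the receptor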
#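 HEK 293 cells stably expressing TSHR and a cAMP-gated CNG channel; parental CNG-only cells as counterscreen. Cells preloaded 60 min with membrane potential dye plus 100 uM RO 20-1724, then compound 30 min; fluorescence read at 590 nm.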
# Casp7 inh: allosteric or competitive inhibitors of human caspase-7. AID 889. hit rate 0.02% among 75,000. P55210. recombinant caspase-7, Ac-DEVD-AFC fluorescence rate. Potency, µM (doses to about 57.5 µM), without a hit: at the highest dose activity change, negative = inhibition, actives largely listed as inhibitors; active = well fitted inhibition curve with a large enough effect in the main read-out, with a control signal flat, not every such curve was filed as active; inconclusive = small, poorly fitted or top-dose-only effect, or a change in a side signal; note: % of control where 0% means no effect
# HEK293 cAMP cs: raises cAMP in parental HEK293 cells, TSHR agonist counter-screen. parental HEK293 CNG cAMP sensor, membrane potential fluorescence. Potency, µM (titrated, usually from 57.1 µM), for inactives: at the highest dose activation, usual class: activators. hit rate 2.5% among 73,000. AID 938; note: % of control where 0% means no effect; nearly all actives have a fitted effect of over 55% in size
#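 Parental HEK 293 cells stably expressing a cAMP-gated CNG channel were loaded with membrane potential dye containing 100 uM RO 20-1724 for 60 min. Compound added for 30 min; depolarization read as fluorescence intensity at 590 nm.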
# USP2a inhib: USP2a (human) protease inhibition | USP2a enzymatic assay, qHTS inhibition | Potency, µM (titrated, usually from 38.3 µM), for the others: top-dose activity change, negative = inhibition, most hits filed as inhibitors | hit rate 0.1% among 60,000 | AID 927; note: nearly all actives have a fitted effect of over 60% in size
#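 USP2 core (20 nM final) was preincubated with compound for 30 min at RT in 20 mM Tris-HCl pH 8.0, 2 mM CaCl2, 2 mM beta-mercaptoethanol; Ub-PLA2 (20 nM) plus NBD C6-HPC (20 uM) then added, fluorescence read after 2.5 h.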
# * = called active by the depositor; ? = inconclusive; . = not tested or not shown; [ ] = dose if it differs, or a comment. Unless noted, calls come from the whole dose curve; as a rule, active = well fitted curve in the direction sought with a large enough effect; inconclusive = small, poorly fitted or top-dose-only effect, or another doubt; inactive = no such curve, though single readings can be large; an effect the other way counts as inactive or inconclusive. Potency is the fitted concentration of half-maximal effect.
SMILES,CRE-bla Fsk,Casp1 inh,TSHR ag,Casp7 inh,HEK293 cAMP cs,USP2a inhib
FC(F)(F)c1ccccc1-c1nc(N2CCOCC2)c2ccccc2n1,?,-2%,?,-27%,1µM*,10µM*
O=C(Nc1cccnc1)c1cnn2c(C(F)F)cc(C3CC3)nc12,7.9µM*,-1%,25%,2%,-4%,11%
O=C(Oc1cccc2c(O)cccc12)c1ccccc1,-7%,-2%,-5%,-2%,-9%,13µM*
NC[C@@H](O)CSCc1ccc(Cl)cc1,7%[7.6 µM],-4%[11.5 µM],-2%[11.4 µM],1%[11.5 µM],1%[11.4 µM],.
O=C(CSCc1cccc(F)c1)N1CCN(c2ccccc2)CC1,-12%,1%,?,-2%,32µM*,-7%
COc1cc2c(cc1OC)/C(=C/C(=O)N1CCOCC1)NC(C)(C)C2,5µM*,.,3%,?,-5%,4%
CCOCCCNC(=O)c1cc2c(-c3ccc(Cl)cc3)nn(C)c2s1,2µM*,-5%,9%,-4%,17%,.
CN1CCN(c2ncc3nc(-c4cccc(C#N)c4)c(=O)n(CCc4ccccc4)c3n2)CC1,?,.,?,?,?,115%
Nc1c(C(=O)NCC2CCCO2)c2nc3ccccc3nc2n1-c1ccccc1 (stereo unspecified),13µM*,.,-1%,?,26%,26%
O=c1cc(-c2ccccc2)oc2c1ccc1ccccc12,?,0%,?,-3%,32µM*,.
CCOC(=O)c1c(NC(=O)c2cccs2)sc2c1CCCC2,9%,4%,4%,-9%,1%,.
N#Cc1ccc2ccn(CC(=O)NC3CCCCC3)c2c1,-2%,-2%,?,-4%,16µM*,81%
C[C@H](N)C1CCC(C(=O)Nc2ccncc2)CC1 (stereo partly specified),-11%,-1%,?,0%,?,6%
Nc1nc2c(nc(Br)n2[C@@H]2O[C@H]3COP(=O)(O)O[C@@H]3[C@H]2O)c(=O)[nH]1,-4%,1%,?,2%,?,-4%
O=c1c2[nH]c3ccccc3c2ncn1CCCn1ccnc1,?,-1%,0%,1%,-1%,0%
Cc1ccc2[nH]c(=O)c(C(c3nnnn3C3CCCC3)N(Cc3cccnc3)Cc3ccco3)cc2c1 (stereo unspecified),-6%,-9%,?,-5%,?,24%
COc1ccc(CCNc2oc(-c3ccccc3OC)nc2C#N)cc1,?,-4%,2%,-1%,6%,-3%
Cc1cccc(NC(=O)c2sc3nc(-c4ccccc4)cn3c2C)n1,?,.,?,?,25µM*,41%
O=C(NCc1ccc2c(c1)OCO2)c1nn(-c2ccccc2)c(=O)c2ccccc12,?,-3%,?,-1%,25µM*,17%
COc1ccccc1-c1cc(C(F)(F)F)nc(N2CCN(c3ccccc3)CC2)n1,-1%,1%,9%[11.4 µM],1%,11%,7%
O=S(=O)(c1ccccc1)N1CCC2(CCCN(c3ccncc3)C2)CC1,23%,0%,?,-1%,20µM*,9%
CC(C)n1c(SCC(=O)N2c3ccccc3Sc3ccccc32)nc2c1c(=O)n(C)c(=O)n2C,1µM*,0%,?,-1%,?,36%
C(=Nc1ccc2c(c1)Cc1ccccc1-2)c1ccccn1,3%[7.6 µM],0%[11.5 µM],-6%[11.4 µM],2%[11.5 µM],2%[11.4 µM],.
CCn1c(=O)c(C(=O)NCc2ccc(OC)c(OC)c2)c(O)c2ccccc21,1.6µM*,-3%,?,1%,?,.
CCOC(=O)C1CCN(c2c(Nc3ccc4c(c3)OCCO4)c(=O)c2=O)CC1,-6%,-2%,-38%,-2%,5%,.
